Experimental data from PubChem BioAssay AID440 (NMMLSC, 2006).
Among all 24,000 compounds or so, about 180 (0.75%) were called active. The sample as a whole holds a higher share of actives than the screen did. Unmarked numbers belong to inactive results. Rule as the data show it: active = inhibition above about 30%; inconclusive = no clear call, values can overlap the other calls; inactive = below that.

molecular target: fMet-Leu-Phe receptor (Homo sapiens) (UniProt P21462); assay: small molecules displacing FPR fluorescent ligand – cell-based, FPRL1 counter-screen, flow cytometry, primary screen (AID 440); settings: FPR-expressing cells, fluorescent ligand binding, active compounds read high, concentration not given here;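 also: 0% = buffer wells and 100% = receptor blocker peptide wells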
Sequence (P21462 whole entry, looked up): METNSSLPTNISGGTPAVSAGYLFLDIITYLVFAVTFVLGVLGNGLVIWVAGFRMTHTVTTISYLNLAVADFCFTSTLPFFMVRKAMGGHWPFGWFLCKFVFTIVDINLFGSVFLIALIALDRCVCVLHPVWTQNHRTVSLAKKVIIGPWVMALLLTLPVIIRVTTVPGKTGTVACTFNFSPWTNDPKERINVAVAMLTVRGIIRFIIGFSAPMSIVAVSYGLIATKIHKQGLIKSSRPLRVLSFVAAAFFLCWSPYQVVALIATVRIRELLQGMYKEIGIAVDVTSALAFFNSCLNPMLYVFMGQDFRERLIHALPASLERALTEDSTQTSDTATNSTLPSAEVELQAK

Structure (SMILES)	inhibition
O=C(Cn1c(=O)n(Cc2ccco2)c(=O)c2ccccc21)NCC1CCCO1 (stereo unspecified)	5.8%
CC1=C(C(=O)OCc2ccccc2)C(c2ccco2)n2ncnc2N1 (stereo unspecified)	-4.9%
CCC(C)(NC(=O)c1ccccn1)C(=O)NC1CCCCC1 (stereo unspecified)	6.6%
COC(=O)Nc1ccc(S(=O)(=O)N(C)CC(F)(F)C(F)F)cc1	1%
O=C(c1cccnc1NCc1ccccc1)N1CCOCC1	-10.6%
Cc1c2cnn(-c3ccccc3)c(=O)c2c(C)n1CCCC(=O)N1CCN(C)CC1	1.2%
O=C(c1ccccc1)c1cccn1CC(=O)N1CCN(c2ccc(F)cc2)CC1	0.2%
CCN(Cc1ccccc1)C(=O)CSc1nc(C)cc2c1C(=O)OC2	2%
CCCC(NC(=O)c1ccccc1)c1nc2ccccc2n1Cc1ccc(C(=O)OC)o1 (stereo unspecified)	24.2%
Cc1ccc2nc(NC(=O)C3CCN(S(=O)(=O)c4ccc5c(c4)oc(=O)n5C)CC3)sc2c1	-18.8%
Cc1noc(C)c1S(=O)(=O)N(CC(=O)Nc1ccc2c(c1)OCCO2)c1ccc(C(C)C)cc1	0.9%
CC(=O)C1=C(O)C(=O)N(c2ccc(S(N)(=O)=O)cc2)C1c1ccccc1F (stereo unspecified)	-10.4%
CCn1ncc(C2=NOC(C(=O)N3CCN(c4ccccc4)CC3)C2)c1C (stereo unspecified)	-5.6%
CCOC(=O)c1ccc(CS(=O)c2ccc(Cl)cc2)o1 (stereo unspecified)	-1.1%
Cc1nc(C)c(C(=O)Nc2ccc(C)c(F)c2)o1	-4.6%
COc1cccc(Oc2ccc(N)cc2)c1	-7.2%
O=C(O)CC(c1ccccc1)n1cnnn1 (stereo unspecified)	-4.6%
CC1CCN(c2oc(-c3ccccc3F)nc2C#N)CC1	-10.3%
Cc1cc(Nc2cccc(F)c2)n2ncnc2n1	-3.6%
CCOc1ccc(NC(=O)CCS(=O)(=O)c2cccc3nsnc23)cc1	7.6%
CCOc1ccc(OCC)c(NC(=O)CN(C)S(=O)(=O)c2cccc3nsnc23)c1	-0.8%
CCn1ncc(Br)c1C(=O)Nc1cc(C)ccc1F	0.8%
Cc1cc(=O)oc(C)c1C(=O)NCc1ccc(F)cc1	-12.6%
CCOC(=O)C1(C(F)(F)F)N=C(N(C)C)OC(N(C)C)=N1	-1.4%
Nc1nonc1-c1noc(-c2ccc(Br)o2)n1	-6.7%
c1ccc(COc2nsnc2N2CCOCC2)cc1	-1.9%
